Measured values from the supplement of paper PMC6518042.
Unmarked numbers belong to inactive results.

test system: Pectobacterium parmentieri SCC3193; experiment: DuctApe activity index (growth/respiration on compound as sole nutrient source, blank-subtracted) (activity index (0-3)); higher = stronger utilization of the compound, active = 3 or more; details: nutrient role (plate category): carbon
Experimental: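 Biolog Phenotype Microarray plates PM1, PM2A (carbon), PM3 (nitrogen) and PM4 (phosphorus/sulfur) inoculated with P. parmentieri SCC3193 in M9-C minimal salts medium with Biolog dye A, and read in the OmniLog for 46 h. Each well was tested in triplicate and the experiment was run twice. DuctApe computed a blank-subtracted activity index (AV, 0-3) from the mean curves; growth is positive at AV >= 3 and negative at AV <= 2.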

| SMILES | DuctApe activity index |
| --- | --- |
| NCCc1ccc(O)cc1 [Tyramine] | 0 |
| NCC(O)c1ccc(O)cc1 (racemic) [D,L-Octopamine] | 0 |
| O=C(O)CC(Br)C(=O)O (centres undefined) [Bromosuccinic acid] | 3 (active) |
| O=C(O)CCCO [g-Hydroxybutyric acid] | 0 |
| NCCc1ccccc1 [Phenylethylamine] | 0 |
| N#C[C@H](O[C@@H]1O[C@H](CO[C@@H]2O[C@H](CO)[C@@H](O)[C@H](O)[C@H]2O)[C@@H](O)[C@H](O)[C@H]1O)c1ccccc1 [Amygdalin] | 0 |

same assay, conditions: nutrient role (plate category): nitrogen

| SMILES | DuctApe activity index |
| --- | --- |
| NCCc1ccc(O)cc1 [Tyramine] | 0 |
| O=C1NC(=O)C(=O)C(=O)N1 [Alloxan] | 0 |
| NCCc1ccccc1 [b-Phenylethylamine] | 0 |
| CCN [Ethylamine] | 0 |
| CN [Methylamine] | 0 |
| O=[N+]([O-])O [Nitrate] | 0 |

same assay, conditions: nutrient role (plate category): phosphate & sulphur

| SMILES | DuctApe activity index |
| --- | --- |
| OP(O)(=S)S [Dithiophosphate] | 1.5 |
| CCOP(=O)(OCC)OCC [Triethyl Phosphate] | 0 |
| OP(O)(O)=S [Thiophosphate] | 1.5 |
| NCCP(=O)(O)O [2-Aminoethyl Phosphonic acid] | 0 |
| CCSCCC(N)C(=O)O (racemic) [DL-Ethionine] | 0 |
| CN(CC(=O)O)C(=N)NP(=O)(O)O [Phosphocreatine] | 2 |
| O=PO [Hypophosphite] | 0 |
